Screening data deposited in PubChem BioAssay by National Center for Advancing Translational Sciences (NCATS).
ELG1 repair inh – ELG1-dependent DNA repair inhibition. actives 2.3% (n = 330,000). HEK293T ELG1-luciferase reporter, luminescence, 16 h; DNA damage induced by 5-fluorouridine. Potency, µM (titrated, usually from 46.1 µM), for the others: top-dose activity change, negative = inhibition, most hits filed as inhibitors; also: potency is read from the fitted curve at half-maximal effect; nearly all actives have a fitted effect of over 55% in size
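Overnight (16 hr) co-exposure of 2,000 cells/well to 5-fluorouridine and compound at 37 °C preceded detection. Luciferase was quantified via ONE-Glo luminescence; loss of signal denotes inhibition.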
RORgamma inh – blocks mouse ROR gamma transcriptional activity | P51450 | Drosophila S2 Gal4-RORgamma UAS-luciferase reporter, 20 h | Potency, µM (titrated, usually from 53.6 µM), for the others: at the highest dose activity change, negative = inhibition, hits mostly inhibitors | actives 5.4% (n = 310,000); also: potency is read from the fitted curve at half-maximal effect; nearly all actives have a fitted effect of over 60% in size
Target sequence (P51450 whole entry, looked up, the tested form may be a part): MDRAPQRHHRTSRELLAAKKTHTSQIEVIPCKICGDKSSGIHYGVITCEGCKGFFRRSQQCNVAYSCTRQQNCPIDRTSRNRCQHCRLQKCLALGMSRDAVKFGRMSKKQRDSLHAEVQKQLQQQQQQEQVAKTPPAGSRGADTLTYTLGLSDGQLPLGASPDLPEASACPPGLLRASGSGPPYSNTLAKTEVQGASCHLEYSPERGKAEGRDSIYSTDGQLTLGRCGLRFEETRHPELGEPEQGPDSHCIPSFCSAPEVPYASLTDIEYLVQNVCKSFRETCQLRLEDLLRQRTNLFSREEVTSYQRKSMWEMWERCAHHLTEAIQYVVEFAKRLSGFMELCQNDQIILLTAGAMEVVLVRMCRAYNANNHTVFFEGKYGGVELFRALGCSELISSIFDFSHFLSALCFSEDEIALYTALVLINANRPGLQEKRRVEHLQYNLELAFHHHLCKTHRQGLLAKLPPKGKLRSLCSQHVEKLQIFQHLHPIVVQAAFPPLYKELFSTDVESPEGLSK
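Using a luciferase readout, inhibitors were identified by reduced reporter activity in Drosophila cells coexpressing a copper-inducible Gal4–ROR gamma fusion and UAS-driven Photinus luciferase, incubated 20 hr after 700 uM copper sulfate.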
DT40 TDP1 no CPT – qHTS for Inhibitors of human tyrosyl-DNA phosphodiesterase 1 (TDP1): qHTS in cells in absence of CPT | actives 15% (n = 420,000) | Potency, µM (series often up to 46.2 µM), for the others: at the top dose activity change, negative = growth inhibition, hits mostly inhibitors | AID 686978, 2013 | DT40 Tdp1-/- hTDP1 cells, no CPT, ATP luminescence, 48 h; also: potency is read from the fitted curve at half-maximal effect; nearly all actives have a fitted effect of over 55% in size
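Readout: luminescence from CellTiter-Glo after 30 min in the dark at RT. Cells: DT40 Tdp1-/- with stable hTDP1, 400/well. Exposure: compounds alone, ≥48 hr, 37 °C.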
IL-1B inflam inh – blocks inflammasome-driven IL-1 beta release; THP-1 LPS/ATP IL-1B secretion, AlphaLISA, 16 h; hits give low values; AID 743279; actives 4.7% (n = 360,000); activity change, % at 57.5 µM; in the data active = activity change below about -50%; inconclusive = mostly about -30% to -49%
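Secreted IL-1B measured by AlphaLISA bead assay after 16 h compound exposure of THP-1 cells; compounds (final up to 57.5 uM) added 1 h before LPS (250 ng/mL) and ATP (1.25 mM) stimulation; lower signal means less secretion.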
Gal4-VP16 FLuc – Gal4-VP16 reporter inhibition counter-screen | Drosophila S2 Gal4-VP16 UAS-luciferase, luminescence, 20 h | Potency, µM (series often up to 53.6 µM), inactives show at the highest dose activity, negative = inhibition, usual class: inhibitors | actives 3.5% (n = 310,000) | AID 2546;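 also: Gal4-VP16 expression switched on by copper sulfate through the metallothionein promoter; potency is read from the fitted curve at half-maximal effect; nearly all actives have a fitted effect of over 50% in size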
DT40 TDP1 CPT – DT40-hTDP1 cell growth loss with CPT. AID 686979. Potency, µM (highest dose often 46.2 µM), inactives show at the top dose activity change, negative = growth inhibition, most hits filed as inhibitors. actives 12% (n = 420,000). chicken DT40 Tdp1-/-;hTDP1 cells + 20 nM CPT, ATP luminescence, 48 h; also: potency is read from the fitted curve at half-maximal effect; nearly all actives have a fitted effect of over 55% in size
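Chicken DT40 Tdp1-/- cells complemented with human TDP1, 400 cells/well, exposed to compounds plus 20 nM camptothecin for at least 48 h at 37 C; viability read as ATP content by CellTiter-Glo luminescence.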
* = called active by the depositor; [ ] = another dose, or the depositor's remark. The list is not random: actives were taken first. Their share in the collection is about 21%. Unless noted, calls follow the shape of the dose curve; as a rule, active = well fitted curve in the direction sought with a large enough effect; inconclusive = small, poorly fitted or top-dose-only effect, or another doubt; inactive = no such curve, though single readings can be large; an effect the other way counts as inactive or inconclusive. % is scaled to controls: 0 for no effect and ±100 for the full control effect.

How did CCN(CC)c1ccc(/C=C2\CCC(/C=C(/C#N)C(=O)Nc3ccccc3F)=C2N2CCOCC2)cc1 do in these assays?
DT40 TDP1 no CPT: 2.31µM*; IL-1B inflam inh: -14.3; DT40 TDP1 CPT: 2.06µM*

Results for CCOC(=O)[C@]12CCCC=C1N(Cc1ccco1)C(=O)[C@H](CC(=O)NCc1cccc(C(F)(F)F)c1)C2 ?
DT40 TDP1 no CPT: 18.4µM*; IL-1B inflam inh: 0.0; DT40 TDP1 CPT: inconclusive

How did Cn1c(C(=O)NC2CC2)cc2c(=O)n(C)c3ccccc3c21 do in these assays?
ELG1 repair inh: inconclusive; RORgamma inh: 22.9%; DT40 TDP1 no CPT: inconclusive; IL-1B inflam inh: -63.3*; Gal4-VP16 FLuc: 10.2%; DT40 TDP1 CPT: inconclusive

Results for FC(F)Sc1ccc(NC(=S)NC2CCCC2)cc1 ?
ELG1 repair inh: 5.0%; RORgamma inh: 11.2µM*; DT40 TDP1 no CPT: 16.4µM*; IL-1B inflam inh: -3.0; Gal4-VP16 FLuc: inconclusive; DT40 TDP1 CPT: inconclusive

How did CCOc1ccc(N(CCC#N)S(=O)(=O)c2ccc(OC)cc2)cc1 do in these assays?
ELG1 repair inh: -20.8%; RORgamma inh: 33.3%; DT40 TDP1 no CPT: inconclusive; IL-1B inflam inh: 22.0; Gal4-VP16 FLuc: -2.0%; DT40 TDP1 CPT: inconclusive

Results for Cc1cc(C(=O)NC2CCCc3c2cnn3-c2ccc(C)c(C)c2)no1 (stereo not drawn) ?
ELG1 repair inh: -6.4%; RORgamma inh: inconclusive; DT40 TDP1 no CPT: inconclusive; IL-1B inflam inh: 23.2; Gal4-VP16 FLuc: -24.2%; DT40 TDP1 CPT: 14.6µM*

Results for Cc1cc(NC(=O)CN2C(=O)NC3(CCCCC3)C2=O)ccc1N1CCCC1 ?
ELG1 repair inh: 7.2%; DT40 TDP1 no CPT: inconclusive; IL-1B inflam inh: -1.5; DT40 TDP1 CPT: -22.3%

Results for O=C(CSc1nnc(-c2ccccc2)o1)c1cccc([N+](=O)[O-])c1 ?
DT40 TDP1 no CPT: inconclusive; DT40 TDP1 CPT: -12.0%

What do the screens show for `CC(=O)N1CCC2(CC1)CCN(C(c1ccccc1)c1ccccc1)CC2`?
RORgamma inh: -5.0%; DT40 TDP1 no CPT: inconclusive; Gal4-VP16 FLuc: -9.1%; DT40 TDP1 CPT: inconclusive

Results for Cc1cccc(NC(=O)c2ccc(-n3c(C)nnc3C)cc2)c1 ?
DT40 TDP1 no CPT: -11.1%; DT40 TDP1 CPT: 3.9%

What do the screens show for `CCN(CC)CCNC(=O)c1cc2c(=O)n(C)c3ccccc3c2n1C`?
ELG1 repair inh: 16.2%; RORgamma inh: 0.9%; DT40 TDP1 no CPT: inconclusive; IL-1B inflam inh: inconclusive; Gal4-VP16 FLuc: inconclusive; DT40 TDP1 CPT: inconclusive

Results for CN1CCN(C2CN(CCc3ccccc3)S(=O)(=O)C2)CC1 (stereo not drawn) ?
DT40 TDP1 no CPT: -7.9%; IL-1B inflam inh: 11.0; DT40 TDP1 CPT: -16.4%

What do the screens show for `COc1ccc(OC)c(NC(=S)N2CCC(C(O)(c3ccccc3)c3ccccc3)CC2)c1`?
ELG1 repair inh: -11.3%; RORgamma inh: 15.8µM*; DT40 TDP1 no CPT: inconclusive; IL-1B inflam inh: 0.0; Gal4-VP16 FLuc: inconclusive; DT40 TDP1 CPT: -9.0%

Results for CC(=O)c1c(C)[nH]c(C(=O)OCC(=O)c2ccc(Br)cc2)c1C ?
DT40 TDP1 no CPT: 18.4µM*; IL-1B inflam inh: 22.9; DT40 TDP1 CPT: inconclusive

Results for COc1ccc(NC(=O)c2cccc(N3C(=O)NC4CC3(C)Oc3ccccc34)c2)cc1 (stereo not drawn) ?
ELG1 repair inh: -13.6%; RORgamma inh: 7.9%; DT40 TDP1 no CPT: inconclusive; IL-1B inflam inh: -14.5; Gal4-VP16 FLuc: -0.7%; DT40 TDP1 CPT: inconclusive
